Shown are actives, neighbours in structure and some others; about 2.2% of the full set was active somewhere.
iPSC survival up – enhancers of human iPSC single-cell survival | hiPSC single-cell survival, ATPlite luminescence; 100% = ROCK inhibitor wells, 0% = DMSO | survival enhancement, % at 20 µM | 0.044% of 360,000 active; in the data active = survival enhancement above about 18%;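 note: cells exposed to compounds for 16 hours before the ATP read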
Myeloid diff MLP – promotes myeloid progenitor differentiation. 1% of 360,000 active. ER-HoxA9 myeloid progenitors, lysozyme-GFP differentiation, flow cytometry. calls only at 10 µM. AID 624256;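 active = normalized GFP-positive differentiation at or above the plate's own cutoff, the solvent-only control mean plus 3 SD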;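 note: cells exposed to compound for four days before flow analysis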
Cardio protect – myocardial damage modulation in H9c2 cells. 0.63% of 360,000 active. protection from H2O2 cell death, % at 20 µM. H9c2 cardiomyocytes, H2O2 injury protection, ATPLite, 2 h;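 active = compounds giving at least 50% protection of heart cells from peroxide-induced death in the single-dose screen, raw or plate-pattern-corrected value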;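 note: 0% = DMSO wells with peroxide and 100% = DMSO wells without peroxide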
ABCB6 inh 2 – human ABCB6 transporter inhibition; Q9NP58; K562-ABCB6 porphyrin accumulation, flow cytometry, 1 h; active compounds read low; fluorescence ratio to DMSO, % at 10 µM; 0.19% of 360,000 active; AID 602162;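 active = fluorescence ratio to DMSO below 75%, the collection mean minus 3 SD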;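 note: signal is porphyrin accumulated inside mitochondria; 100% equals median channel fluorescence of DMSO control wells; lower ratio means ABCB6 inhibition with less porphyrin fluorescence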
Target sequence (Q9NP58 whole entry, looked up): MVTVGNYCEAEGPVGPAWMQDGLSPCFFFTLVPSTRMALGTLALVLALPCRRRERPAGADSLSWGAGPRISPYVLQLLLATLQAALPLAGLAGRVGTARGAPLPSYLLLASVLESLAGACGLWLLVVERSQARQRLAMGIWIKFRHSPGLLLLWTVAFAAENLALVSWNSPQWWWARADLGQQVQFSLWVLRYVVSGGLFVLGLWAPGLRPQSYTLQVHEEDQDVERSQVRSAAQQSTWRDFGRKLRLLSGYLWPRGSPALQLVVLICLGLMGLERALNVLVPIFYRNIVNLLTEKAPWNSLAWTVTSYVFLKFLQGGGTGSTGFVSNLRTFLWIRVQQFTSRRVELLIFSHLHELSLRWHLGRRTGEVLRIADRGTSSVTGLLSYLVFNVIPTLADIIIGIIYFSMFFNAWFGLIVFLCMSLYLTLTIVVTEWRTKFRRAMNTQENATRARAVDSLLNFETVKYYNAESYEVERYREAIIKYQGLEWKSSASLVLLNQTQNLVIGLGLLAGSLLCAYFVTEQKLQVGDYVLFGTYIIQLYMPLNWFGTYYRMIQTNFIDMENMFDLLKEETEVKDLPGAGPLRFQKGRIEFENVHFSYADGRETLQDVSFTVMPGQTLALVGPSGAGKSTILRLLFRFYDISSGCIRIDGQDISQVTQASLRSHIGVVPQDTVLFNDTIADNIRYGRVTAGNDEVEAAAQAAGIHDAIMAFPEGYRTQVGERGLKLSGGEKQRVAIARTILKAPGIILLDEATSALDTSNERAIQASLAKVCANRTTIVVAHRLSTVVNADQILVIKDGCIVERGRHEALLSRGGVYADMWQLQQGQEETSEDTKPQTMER
MIN6 prolif – inducers of beta-cell replication in MIN6 cells; MIN6 cells proliferation, ATPlite luminescence, 48 h; cells starved in 0.2% serum; 100% = growth in 10% serum; proliferation, % at 10 µM; 0.29% of 330,000 active; AID 2380;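 active = compounds whose signal lies at least 3.5 SD above the mean of all wells on their plate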;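 note: 0% = DMSO-treated cells in low-serum medium and 100% = 10% serum control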
Myeloid diff – myeloid differentiation induction | ER-HoxA9 myeloid progenitors, GFP/Mac1 double-positive flow | calls only | AID 651706 | 2% of 2,300 active | shares compounds with Myeloid diff MLP;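 active = share of green or green-and-red cells above 9 and 9% in run 1 or 4 and 3% in run 2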
GFP autofluor – compound fluorescence in myeloid differentiation counter-screen; shares compounds with Myeloid diff MLP; 7.4% of 2,300 active; fluorescence response, % (test concentration not listed); ER-HoxA9 myeloid progenitors, no estrogen, GFP autofluorescence flow cytometry; vehicle wells 0%, positive control 100%;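 active = over 5% cells positive for green fluorescent reporter, or over 2% positive for both it and APC stain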;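 note: range taken on the double positive population between DMSO and positive control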
Starred values were filed as active, the others as inactive; i = inactive; ? = inconclusive; nt = no result shown; + = active, no number.

SMILES | iPSC survival up | Myeloid diff MLP | Cardio protect | ABCB6 inh 2 | MIN6 prolif | Myeloid diff | GFP autofluor
CCCCCCC(=O)N/N=C/c1c(O)n(C(C)CC)c(=S)[nH]c1=O (configuration not stated) | 1 | i | 9 | 100 | -4 | i | 0
CCOC(=O)c1cccc([P+](=O)O)c1 | 6 | i | 7 | 97 | -4 | nt | nt
CC(C)C[C@H]1C(=O)N2CCCC2[C@]2(O)O[C@](NC(=O)[C@@H]3C=C4c5cccc6[nH]cc(c56)CC4N(C)C3)(C(C)C)C(=O)N12 (some centres not stated) | -1 | i | 15 | 123 | -8 | nt | nt
COc1ccc2c(c1)CC1(CN2C)C(=O)NC(=O)N(CCc2ccccc2)C1=O (configuration not stated) | 1 | i | 4 | 98 | -2 | nt | nt
CN1C(=O)C(=Cc2ccc(N3CCCCC3)o2)C(=O)N(C)C1=S | 4 | i | -12 | 98 | -2 | nt | nt
Cc1nc2ccccc2c(=O)n1-c1ccc(Cl)c(Cl)c1 | 0 | i | 5 | 99 | -3 | nt | nt
C=C(CO)CC1CC(O)[C@]2(C)OC3CC4OC5C[C@]6(C)O[C@]7(C)CCC8OC9C[C@]%10(C)OC%11C(C)=CC(=O)OC%11CC%10OC9C[C@@H](C)C8OC7CC6O[C@]5(C)C/C=C\C4OC3CC2O1 (some centres not stated) | -1 | i | -11 | 95 | -7 | nt | nt
Cc1ccccc1C1=NCC(=O)N(CC(=O)NCc2ccco2)c2sc3c(c21)CCCC3 | 0 | i | -8 | 96 | -2 | i | 0
OC(c1ccccc1)(c1ccccc1)c1ccncc1 | -1 | + | -2 | i | -1 | i | 1
CCOC(=O)C1CCCN(c2ccc([N+](=O)[O-])c3nonc23)C1 (configuration not stated) | 0 | + | -26 | 115 | nt | i | 58*
OC(CN1CC=C(c2ccccc2)CC1)c1ccccc1 (configuration not stated) | -1 | ? | 8 | 80 | -2 | nt | nt
COc1ccc(CN2CCN(Cc3ccccc3)CC2)c(OC)c1 | -1 | i | -3 | 95 | 5 | i | 0
O=C1NC(=O)N(c2ccccc2F)C(=O)/C1=C/c1ccc(Sc2nc3ccccc3[nH]2)o1 | -1 | i | -2 | 97 | nt | nt | nt
CC1=C(C/C(C)=C/c2ccccc2)/C(=C/CO)[C@@H]2OC(=O)O[C@]2(C)C12CC2 | -1 | i | -11 | 94 | -7 | nt | nt
O=C(Nc1cccc(OC(=O)N2CCCCC2)c1)N1CCCCC1 | 0 | i | -15 | 100 | -2 | i | 0
O=C1NC(=O)N(Cc2ccc(F)cc2)C(=O)/C1=C\c1ccc(N2CCCC2)cc1 | 0 | + | 1 | 146 | -2 | i | 0
COc1ccccc1N1C(=O)NC(=O)/C(=C/c2ccc3c4c(cccc24)CC3)C1=O | 1 | i | 3 | 100 | 0 | nt | nt
COC(=O)C1=C(c2ccc(F)cc2OCc2ccccc2)C[C@@H]2CC[C@H]1N2C(=O)NCCOc1ccccc1Cl | -1 | i | 0 | 93 | -7 | nt | nt
CC1=CC2OC3CC4OC(=O)C=CC=CC(C(C)O)OCC(O)C(C)CC(=O)OCC2(CC1O)C4(C)C31CO1 (configuration not stated) | -1 | nt | 8 | 91 | nt | nt | nt
CCOC(=O)c1c(NC(=O)c2c(N)n(CCCOC)c3nc4ccccc4nc23)sc2c1CCCC2 | 0 | i | 17 | 96 | -4 | i | 2
